# Source: article PMC5540273 (PLoS ONE, 2017)
# System: PRKD2
# Details: concentration: 1 μM, replicates: in singlicate; n = 1
# 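Further: KINOMEscan kinase panel screen.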
row,SMILES,%Inh [%]
1,COc1ccc(Nc2nccc(N3CCC(NC(=O)C(C)c4ccc(Cl)cc4)CC3)n2)cc1 (stereo not shown) [GSK1379812],16
2,CC(=O)c1c(C)c2cnc(Nc3ccc(N4CCNCC4)cn3)nc2n(C2CCCC2)c1=O,0
3,Nc1nccc(-c2c(-c3ccc(F)cc3)ncn2C2CCN(Cc3ccccc3)CC2)n1 [SB-219980],3
4,Fc1ccc(-c2nc3n(c2-c2ccncc2)CCS3)cc1 [GI98581],6
5,COc1cccc(CNC(=O)NC2CCN(c3ccnc(Nc4ccc(F)cc4)n3)C2)c1 (stereo not shown) [GSK1379723],0
6,c1ccc(-c2ccnc3[nH]ccc23)cc1 [SB-693578],0
7,Cc1ccc(NC(=O)c2ccc(Cl)cc2)cc1-c1ccc(C(=O)Nc2ccncc2)cc1 [GSK1398467],0
8,CNCc1ccc2nc(NC(=O)c3ccc(C(C)(C)C)cc3)cn2c1,2
9,COc1ccc(-c2coc3ccc(-c4nnc(C)o4)cc23)cc1,0
10,O=C(Nc1n[nH]c2nc(-c3ccco3)c(Br)cc12)C1CCN(Cc2ccccc2)C1.O=C(O)[C@H](O)[C@@H](O)C(=O)O (stereo not shown) [SB-742034],0
11,Cc1c(Cn2c(C)c(C)n3c(=O)cc(N4CCOCC4)nc23)cccc1C(F)(F)F [GSK2328680],18
12,COC(=O)C(NC(=O)NC1CCN(c2ccnc(Nc3ccc(F)cc3)n2)C1)c1ccccc1 (stereo not shown) [GSK1379712],14
13,Cc1ccc(NC(=O)Nc2ccc(Cl)cc2)cc1-c1ccc(C(=O)Nc2ccncc2)cc1 [GSK1398472],0
